“And” between values parts separate entries of the source, which are not always exact repeats. Equal entries are not always repeated.
Key:
Type in all cases: functional
[1] = target: Solute carrier family 2, facilitated glucose transporter member 1 (Homo sapiens) (UniProt P11166); test: ST_JUDE_LEISH: Cytotoxicity at 2uM final concentration against transgenic Leishmania Mexicana promastigotes LmGLUT1 that are glucose transport deficient and complemented with the human glucose transporter GLUT1. Activity is measured by DNA content using SYBR green in vitro
[2] = target: Hexose transporter 1 (Plasmodium falciparum) (UniProt O97467); test: ST_JUDE_LEISH: Cytotoxicity at 2uM final concentration against transgenic Leishmania Mexicana promastigotes LmPfHT that are glucose transport deficient and complemented with the Plasmodium falciparum hexose transporter. Activity is measured by DNA content using SYBR green in vitro
[3] = target: Glucose transporter (Leishmania mexicana) (UniProt O61059); test: ST_JUDE_LEISH: Cytotoxicity at 2uM final concentration against transgenic Leishmania Mexicana promastigotes LmGT2 that are glucose transport deficient and complemented with the L. Mexicana glucose transporter 2. Activity is measured by DNA content using SYBR green in vitro

Sequence of Solute carrier family 2, facilitated glucose transporter member 1 (Homo sapiens) (P11166 whole entry): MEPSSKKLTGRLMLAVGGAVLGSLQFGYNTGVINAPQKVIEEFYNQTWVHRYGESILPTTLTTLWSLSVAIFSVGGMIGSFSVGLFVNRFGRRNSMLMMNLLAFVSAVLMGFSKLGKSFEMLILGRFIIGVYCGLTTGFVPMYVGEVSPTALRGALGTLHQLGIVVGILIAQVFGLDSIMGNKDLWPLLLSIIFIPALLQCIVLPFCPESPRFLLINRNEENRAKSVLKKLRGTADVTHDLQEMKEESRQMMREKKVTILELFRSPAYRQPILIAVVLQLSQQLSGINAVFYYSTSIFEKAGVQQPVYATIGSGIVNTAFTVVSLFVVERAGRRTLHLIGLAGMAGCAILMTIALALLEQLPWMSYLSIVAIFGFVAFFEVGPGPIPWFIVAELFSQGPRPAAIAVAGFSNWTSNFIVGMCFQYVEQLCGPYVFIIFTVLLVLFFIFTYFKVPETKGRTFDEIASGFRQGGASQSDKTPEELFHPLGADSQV

| Structure (SMILES) | inhibition [1] | inhibition [2] | inhibition [3] |
| --- | --- | --- | --- |
| CCC1=C[C@@H]2CN(C1)Cc1c([nH]c3ccccc13)[C@@](C(=O)OC)(c1cc3c(cc1OC)N(C)[C@H]1[C@@](O)(C(=O)OC)[C@H](O)[C@]4(CC)C=CCN5CC[C@]31[C@@H]54)C2 | 2.2% | 4.15% | 2.69% |
| CCCCCC(C)C(C)c1cc(O)c2c(c1)OC(C)(C)c1cnccc1-2 (centres undefined) | -1.41% | 0.7% | -1.32% |
| C/C=C1\CN2CC[C@H]1C[C@@H]2[C@@H](O)c1ccnc2ccc(O)cc12 | 2.02% | 1.55% | 2.5% |
| CC[C@H]1CN2CC[C@@H]1C[C@H]2[C@H](O)c1cc(-c2c(C)noc2C)nc2ccc(OC)cc12 | 3.43% | 4.92% | 6.01% |
| CC[C@H]1CN2CCc3cc(OC)c(OC)cc3[C@@H]2C[C@@H]1C[C@H]1NCCc2cc(OC)c(OC)cc21 | 96.8% | 94% | 90.3% |
| O=C(/C=C/c1ccc(Cl)c(Cl)c1)N1CCC(CN2CCC(c3c[nH]c4ccc(O)cc34)CC2)CC1 | 1.04% | -0.44% | 4.21% |
| CC(=O)Nc1ccc(CN2CCC(N(C)c3cc(NC(=O)c4cccs4)ccn3)CC2)cc1 | -1.53% | 0.83% | -0.48% |
| CC(Cc1ccc(OCc2ccc(CCN(C)C)cc2)cc1)NCCc1cccc(Cl)c1 (centres undefined) | 1.8% | 0.77% | -2.69% |
| CC[C@H]1CN2CC[C@@H]1C[C@H]2[C@H](O)c1cc(-c2ccccc2)nc2ccc(O)cc12 | 5.97% | 5.53% | 2.83% |
| C=C[C@H]1CN2CC[C@H]1C[C@H]2[C@H](OS(=O)(=O)O)c1ccnc2ccccc12 | 9.31% | 8.07% | 9.07% |
| CC[C@H]1CN2CC[C@H]1C[C@H]2[C@H](O)c1cc(-c2ccc(F)cc2)nc2ccc(OC)cc12 | 0.09% | -0.06% | 1.25% |
| O=C(Nc1ccc(Oc2ccccc2)cc1)N1CCC(CN2CCC(c3c[nH]c4ccccc34)CC2)CC1 | 1.64% | 2.58% | -1.12% |
| COc1coc(C(=O)NC2CCN(CC3(c4ccc(Cl)cc4)CCC3)CC2)c1OC | 4.7% | 4.52% | 2.81% |
| CO[C@@H]1C[C@@H](C(=O)Nc2ccccc2)N(c2ccc(C#N)c3ccccc23)C1 | 4.31% | 5.45% | 3.78% |
| O=C(Nc1ccccc1Cl)NC1CCC(CN2CCC(c3c[nH]c4ccccc34)CC2)CC1 (centres undefined) | 4.02% and 5.1% | 3.83% and 5.22% | -1.83% and 3.04% |
| CCCCCCCn1c(=O)c(C(=O)Nc2c(C)cccc2C)c(O)c2ccccc21 | 2.89% | 1.98% | 3.35% |
| Cc1cc(NC(=O)[C@H](CC(C)C)Nc2ccc(C#N)c3ccccc23)ccc1F | 0.56% | 2.4% | -0.16% |
| O=C(NC1CCC(N2CCC3(CC2)C(=O)NCN3c2ccccc2)CC1)c1cc2ccccc2[nH]1 (centres undefined) | -0.44% | -0.89% | 0.13% |
| O=C(/C=C/c1c(Cl)cccc1Cl)NC1CCC(CN2CCC(c3c[nH]c4ccccc34)CC2)CC1 (centres undefined) | 5.03% and 4.85% | 12.9% and 2.55% | 6.66% and 4.94% |
| CC[C@H]1CN2CC[C@@H]1C[C@H]2[C@H](O)c1cc(N2CCC(C(N)=O)CC2)nc2ccc(OC)cc12 | 8.84% | 7.92% | 8.43% |
| CCCCC1(NC(=O)[C@H](CC(C)C)Nc2ccc(C#N)c3ccccc23)CCCCC1 | 1.12% | 4.9% | 2.56% |
| CN1CC=C(c2c[nH]c3ccc(-c4ccccc4)cc23)CC1 | 7.91% | 2.99% | 5.76% |
| COC(=O)c1ccc(CC(C)NCC(O)c2cc(Cl)c(N)c(Cl)c2)cc1 (centres undefined) | 1.96% | 2.46% | 2.16% |
| Cc1nc(-c2ccc(-c3ccc(C(=O)Nc4ccc5c(c4)C4(CCNCC4)CO5)cc3)c(C)c2)no1 | 2.05% | 5.12% | 1.93% |

| Structure (SMILES) | inhibition [1] | inhibition [2] | inhibition [3] |
| --- | --- | --- | --- |
| CC(=O)Nc1ccc2[nH]cc(C3CCN(CC4CCN(C(=O)/C=C/c5ccc(Cl)c(Cl)c5)CC4)CC3)c2c1 | 0.82% | -0.9% | 3.23% |
| Cc1cc(N)nc2ccc(CNCCc3ccccc3Br)cc12 | 1.91% | 1.25% | 1.79% |
| c1ccc(C(OCCC2CCN(Cc3cccc4cccnc34)CC2)c2ccccc2)cc1 | 9.36% | 8.53% | 5.64% |
| O=C(NC1CCC(CN2CCC(c3c[nH]c4ccccc34)CC2)CC1)c1[nH]c(=O)[nH]c(=O)c1F (centres undefined) | -0.09% | 0.08% | -0.11% |
| FC(F)(F)c1cccc(N2CCC(CN3CCC(c4c[nH]c5ccccc45)CC3)CC2)n1 | 7.61% | 6.91% | 7.85% |
| C=C[C@H]1CN2CC[C@H]1C[C@H]2[C@H](O)c1ccnc2ccccc12 | 0.68% | 1.87% | 1.5% |
| O=C(Cc1cc(=O)oc2cc(O)ccc12)N1CCC(CN2CCC(c3c[nH]c4ccccc34)CC2)CC1 | 4.12% | 5.46% | 5% |
| Cc1nc(N)nc(N)c1-c1cccc(Cl)c1 | 3.73% | 4.7% | 1.38% |
| Oc1ccccc1CNCC(O)c1cccc(C(F)(F)F)c1 (centres undefined) | -0.54% | -1.26% | -1.55% |
| Cc1c(C)c2c(c(C)c1O)CC[C@](C)(C(=O)NC1CCC(CN3CCC(c4c[nH]c5ccccc45)CC3)CC1)O2 (some centres undefined) | -0.89% and 2.73% | 2.05% and 2.37% | -1.4% and -1.2% |
| Cc1ccc(/C=C/C(=O)NC2CCC(CN3CCC(c4c[nH]c5ccccc45)CC3)CC2)cc1C (centres undefined) | 3.87% and 0.74% | 3.35% and 0.58% | -0.3% and -2.39% |
| O=C(/C=C/c1ccc(Cl)cc1Cl)NC1CCC(CN2CCC(c3c[nH]c4ccccc34)CC2)CC1 (centres undefined) | 10.9% | 13.1% | 9.99% |
| O=C(c1cc(C(=O)NCc2ccc(Cl)cc2)c(=O)n(Cc2ccc(Cl)cc2)c1)c1cc(F)ccc1O | 2.53% | 1.86% | 1.19% |
| CC(=O)C1(c2ccccc2)CCN(CCC2(c3ccc(Cl)c(Cl)c3)CN(C(=O)C3CCCCC3)CCO2)CC1 (centres undefined) | 4.85% | 2.27% | 3.92% |
| COC(=O)c1ccc(CC(C)NCC(O)c2cccc(Br)c2)cc1 (centres undefined) | -0.96% | -1.92% | 2.26% |
| CC[C@H]1CN2CC[C@H]1C[C@@H]2[C@@H](O)c1cc(Cl)nc2ccc(OC)cc12 | 11% | 8.14% | 8.37% |
| O=C(NCCC1CCN(CCc2c[nH]c3ccccc23)CC1)Nc1ccc(Cl)c(Cl)c1 | 3.67% | 2.49% | 3% |
| CC(NC(C)(C)C)C(O)c1ccc(Cl)c(C(F)(F)F)c1 (centres undefined) | 1.86% | 0.38% | 1.11% |
| CC[C@H]1CN2CC[C@@H]1C[C@H]2[C@H](O)c1cc(N2CCC(N3CCCCC3)CC2)nc2ccc(OC)cc12 | 1.26% | 4.69% | -0.04% |
| CC[C@H]1CN2CC[C@H]1C[C@H]2[C@H](O)c1cc(-c2ccccc2C(F)(F)F)nc2ccc(OC)cc12 | 0.61% | 1.6% | -1.22% |
| C[C@@H]1C[C@@H]([C@H](O)CC2CC(=O)NC(=O)C2)C(=O)[C@@H](C)C1 | 90% | 90.8% | 88.7% |
| FC(F)(F)c1ccc(NC(=S)N2CCC(CN3CCC(c4c[nH]c5ccccc45)CC3)CC2)cc1 | -0.87% | -0.06% | 2.98% |
| CC(=O)Nc1ccc(CN2CCC(N(C)c3cc(NC(=O)c4ccc(F)cc4)ccn3)CC2)cc1 | 1.04% | 2.13% | 2.53% |
| COc1ccc(C=CC(=O)NC2CCC(CN3CCC(c4c[nH]c5ccccc45)CC3)CC2)cc1OC (centres undefined) | 2.26% and 2.87% | 0.82% and 2.73% | -1.08% and -3.42% |

Source: ChEMBL document CHEMBL3433997, “St. Jude Leishmania screening dataset” (2016)
